Inconclusive results are not listed. Activity calls are given as the source filed them.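 The calls were made as follows, unless noted: active = viability at or below 10% of carrier control in both of two separate runs; inconclusive = viability at or below 10% in only one of the two runs; inactive = the rest.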

Results on ten compounds are retold here after PubChem BioAssay.

Test [1] is described as follows: reducers of endogenous Her2 protein level, primary screen, SKBR3 breast tumor cells, AlphaScreen, ATP viability (AID 461;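 active = Her2 level under about 52% in both replicate screens, with viability over 70% of control, limit read from the data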;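 as to Her2 level: lower value means less Her2 protein in the cells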;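 as to viability: percent of carrier control wells set as 100% viability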). Conditions: 18-24 h, measured here: SKBR3 viability, ATP luminescence, at 10 µM.
For test [2], the target named is Receptor tyrosine-protein kinase erbB-2 (Homo sapiens) (UniProt P04626). The description is as above. Conditions: 18-24 h, at 10 µM, stronger effect = lower value.
A short description of test [3]: SK-BR-3 cell growth inhibitors, pilot screen, 24 h, human (AID 572).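 Also: compound exposure lasted between 18 and 24 h rather than exactly 24 h; 100% = carrier-treated control wells.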 Conditions: SK-BR-3 viability, CellTiter-Glo luminescence, at 10 µM, stronger effect = lower value.
Test [4] is described as follows: HUVEC growth inhibition – cell-based, human, primary screen (AID 575;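 active = viability at or below 30% in both replicate assays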;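 also: 100% = median of untreated cell wells with 0.1% DMSO on each plate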). Conditions: HUVEC proliferation, CellTiter-Glo luminescence, 72 h; at 10 µM; stronger effect = lower value.
Test [5] is described as follows: growth inhibitors of H69AR lung tumor, primary screen, human, duplicate replicates (AID 580;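 active = viability at or under a set limit in both replicates, limit being median viability minus 3 SD, cut at about 48% in these data, passing the limit was not always enough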;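 also: 100% = mean luminescence of untreated wells and 0% = no signal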). Conditions: H69AR lung tumor cells viability, ATP luminescence, 72 h; at 10 µM; stronger effect = lower value.
The nature of test [6]: reversal of MRP1-mediated doxorubicin resistance, pilot screen, H69AR cells, doxorubicin co-treatment (AID 601;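 active = viability loss from added drug above about 55%, and viability with drug at most 40%, in both replicates, limit read from the data, passing the limit was not always enough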). Conditions: CellTiter-Glo, 72 h, at 10 µM; for differential viability (reversal): stronger effect = higher value.
Test [7] is described as follows: 384-well plate pilot, post-Golgi transport modulator project, inhibition of yeast transport mutant growth (AID 636; in the data active = inhibition above about 31%). Conditions: absorbance 615 nm, about 18 h, stronger effect = higher value.
Test [8] in a line: growth suppression of yeast trafficking mutant, preliminary HTS, modulators of trafficking downstream of Golgi apparatus project, 1536-format plate, OD 615 nm (AID 637; in the data active = inhibition above about 30%). Conditions: yeast transport mutant growth, absorbance 615 nm, 18 h; stronger effect = higher value.
A short description of test [9]: OD615 S. cerevisiae growth inhibition, permissive medium, pilot counter-assay, permissive growth control for S. cerevisiae lifespan shortening project (AID 705;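 active = growth inhibition above 25% in both replicates, a cutoff set 3 SD above the mean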). Conditions: OD615, 24 h, at 10 µM, stronger effect = higher value.
Test [10] is described as follows: Restrictive medium S. cerevisiae growth inhibition, OD615, pilot screen of yeast lifespan reduction project, restrictive growth control (AID 706;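 active = growth inhibition above a set limit, 3 SD over mean compound inhibition, in both replicates, cut at about 43% in these data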;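 also: modified DeaD lifespan yeast strain shifted to restrictive glucose medium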). Conditions: OD615, 48 h, at 10 µM, stronger effect = higher value.
A short description of test [11]: viability gain of MRP-1-high H69AR cells under doxorubicin, pilot screen, MRP-1 activator project, CellTiter-Glo, duplicate (AID 807;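 active = viability increase at or above a cutoff of the median across tested compounds plus 3 SD, cut at about 8.5% in these data, passing the limit was not always enough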;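 also: compound pretreatment 18-22 h then 72 h combined with doxorubicin; 0% = doxorubicin alone and 100% = vehicle without doxorubicin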). Conditions: H69AR viability with doxorubicin, CellTiter-Glo luminescence; at 10 µM; stronger effect = higher value.
Test [12] is described as follows: growth suppression of beta-catenin knockout HCT116, pilot screen, human colon tumor cells (AID 823;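 active = cell viability at or below a set limit in both duplicate runs, the limit being the all-compound median minus 4 SD, cut at about 23% in these data, passing the limit was not always enough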;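 also: 0% = wells killed by 20 µM Hyamine and 100% = untreated DMSO cell wells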). Conditions: CellTiter-Glo, 60 h, at 10 µM, stronger effect = lower value.
A short description of test [13]: growth suppression of PTEN-deleted HCT116, pilot screen, cell-based, HCT116 clonal line, CellTiter-Glo (AID 824;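 active = viability at or below 27.92% in each of two runs, the all-compound median minus 4 SD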;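 also: 0% = 20 µM Hyamine control and 100% = vehicle cell control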). Conditions: 60 h, at 10 µM, stronger effect = lower value.
Test [14] can be described thus: inhibitors of the yeast RAM network, pilot screen, dse1pr::URA3 reporter, 5-FOA selection (AID 869;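 active = inhibition over a set limit, the all-compound mean plus 3 SD, in both replicate runs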;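 also: 0% = DMSO wells with no growth and 100% = 10 µM 1-NA-PP1 with full growth; RAM network block rescues cells from 5-FOA so hits raise OD615 growth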). Conditions: S. cerevisiae dse1pr::URA3 5-FOA growth, OD615, 2 d; at 10 µM; stronger effect = higher value; strain carries analog-sensitive mutant Cbk1 kinase.
Test [15] in a line: RAM signaling pathway blockade in yeast – S. cerevisiae, Pdr1DBD-CYC8 efflux-inhibited sensitized strain, primary screen (AID 1298;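 active = RAM network inhibition above 8.4% in each of two replicates, 3 SD over the compound average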;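 also: 0% = DMSO untreated cells without growth and 100% = 10 µM 1-NA-PP1 full growth; higher means more yeast growth rescued from 5-FOA killing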). Conditions: S. cerevisiae cbk1-as DSE1-URA3 strain, 5-FOA growth OD615, 2 d; at 50 µM; stronger effect = higher value.
[16] abbreviates: H69AR cells + 2 uM doxorubicin, measured here: viability with 2 uM doxorubicin, stronger effect = lower value.
Where [17] appears, read: H69AR cells, compound alone cytotoxicity.

Sequence of Receptor tyrosine-protein kinase erbB-2 (Homo sapiens) (P04626 whole entry, looked up): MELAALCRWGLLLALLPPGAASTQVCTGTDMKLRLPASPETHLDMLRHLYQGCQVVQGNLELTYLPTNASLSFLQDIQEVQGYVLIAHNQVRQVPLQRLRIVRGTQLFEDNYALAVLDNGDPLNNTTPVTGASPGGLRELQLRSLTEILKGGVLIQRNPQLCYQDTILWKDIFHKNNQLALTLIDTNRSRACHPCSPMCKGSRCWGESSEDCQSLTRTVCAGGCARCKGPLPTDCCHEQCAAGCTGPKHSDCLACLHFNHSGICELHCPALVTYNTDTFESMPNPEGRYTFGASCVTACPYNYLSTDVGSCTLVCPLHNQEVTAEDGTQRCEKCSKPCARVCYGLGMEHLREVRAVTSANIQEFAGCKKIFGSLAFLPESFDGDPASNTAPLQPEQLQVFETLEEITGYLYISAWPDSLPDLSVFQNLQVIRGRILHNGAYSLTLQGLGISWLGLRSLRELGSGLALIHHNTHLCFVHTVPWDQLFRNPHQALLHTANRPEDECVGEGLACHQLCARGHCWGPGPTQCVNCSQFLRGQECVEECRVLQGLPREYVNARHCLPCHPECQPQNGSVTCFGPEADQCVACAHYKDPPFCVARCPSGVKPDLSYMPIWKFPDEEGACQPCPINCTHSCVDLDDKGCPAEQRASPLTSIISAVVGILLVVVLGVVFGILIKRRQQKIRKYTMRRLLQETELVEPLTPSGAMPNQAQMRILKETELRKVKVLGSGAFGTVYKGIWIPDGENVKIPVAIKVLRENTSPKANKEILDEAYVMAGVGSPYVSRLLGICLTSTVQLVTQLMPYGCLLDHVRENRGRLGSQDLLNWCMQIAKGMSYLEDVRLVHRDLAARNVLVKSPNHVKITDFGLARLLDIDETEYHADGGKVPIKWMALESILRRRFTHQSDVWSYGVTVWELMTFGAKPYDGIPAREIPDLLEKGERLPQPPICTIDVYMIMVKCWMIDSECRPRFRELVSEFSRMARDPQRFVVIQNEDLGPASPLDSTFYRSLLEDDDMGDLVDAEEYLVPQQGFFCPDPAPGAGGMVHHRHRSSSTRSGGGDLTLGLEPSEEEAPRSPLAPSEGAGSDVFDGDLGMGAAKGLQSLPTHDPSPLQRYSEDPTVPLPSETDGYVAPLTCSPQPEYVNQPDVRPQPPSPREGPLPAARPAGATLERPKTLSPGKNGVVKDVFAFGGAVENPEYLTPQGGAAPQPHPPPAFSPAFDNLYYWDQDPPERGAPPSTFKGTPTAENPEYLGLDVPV

On to `CC(C)(C)NC(=O)CSc1nnc(-c2ccccn2)n1-c1ccccc1`, for which the viability in test [1] is 98.5%; in [3], 98.5% (inactive); in test [4], 105% (inactive); in test [5], 91.9% (inactive); in [6] (setting [16]), 91.9%; in test [6] (setting [17]), 91.9%. The viability in [12] was 100% (inactive); in test [13], 92.9% (inactive). For the same compound, the Her2 level in test [2] is 126% (inactive). Moreover, the differential viability (reversal) in test [6] (H69AR cells + 2 uM doxorubicin) was 0.06% (inactive). The figures for the inhibition in [7], in [8] and in test [14] were -5.2% (inactive), -3% (inactive) and 0.43% (inactive), respectively. Moreover, the figures for the growth inhibition in test [9] and in test [10] were -14% (inactive) and -6.57% (inactive), respectively. In addition, the viability increase in test [11] is -0.63% (inactive). Further, the RAM network inhibition in [15] was 1.1% (inactive).
With `CCOC(=O)C(CC)n1nc(C)n2c(cc3sccc32)c1=O` (stereo not given), the viability in [1] was 114%; in test [3] it was 114% (inactive); in test [4], 110% (inactive); in test [5] it was 85.1% (inactive); in test [6] (setting [16]), 84.2%; in test [6] (setting [17]) it was 85.1%. Also, the viability in test [12] is 99.8% (inactive); in test [13] it was 95.2% (inactive). Besides, the Her2 level in [2] was 102% (inactive). Also, in [6] (H69AR cells + 2 uM doxorubicin), the differential viability (reversal) was 0.895% (inactive). Moreover, the figures for the inhibition in test [7], in test [8] and in [14] were -5.87% (inactive), 1% (inactive) and -1.04% (inactive), respectively. Also, the growth inhibition in test [9] was -5.97% (inactive); in [10] it was 1.69% (inactive). Also, the viability increase in test [11] was -2.34% (inactive). For the same compound, the RAM network inhibition in test [15] was 2.14% (inactive).
Take `CCOC(=O)N1CCN(C(=O)CSc2nnc(-c3cccc(Cl)c3)o2)CC1`: the viability in test [1] was 82.5%; in test [3] it was 82.5% (inactive); in test [4], 86.1% (inactive); in test [5] it was 93.9% (inactive); in [6] (setting [16]), 86.4%; in test [6] (setting [17]) it was 93.9%. The viability in test [12] is 105% (inactive); in test [13], 100% (inactive). For the same compound, in test [2], the Her2 level is 96.5% (inactive). Also, in test [6] (H69AR cells + 2 uM doxorubicin), the differential viability (reversal) was 7.46% (inactive). Further, the inhibition is 0.13% (inactive) in test [7], -2.95% (inactive) in test [8] and 2.61% (inactive) in test [14]. Moreover, the growth inhibition in test [9] is -6.25% (inactive); in [10], -10.5% (inactive). The viability increase in test [11] was -0.22% (inactive). In addition, in test [15], the RAM network inhibition was 2.71% (inactive).
On to `CCOc1ccc(Cn2nnc(C(=O)NCc3ccc(OC)cc3)c2N)cc1`, for which the viability in test [1] is 95%; in test [3], 95% (inactive); in [4], 74.3% (inactive); in test [5] it was 89.5% (inactive); in test [6] (setting [16]), 91.6%; in test [6] (setting [17]), 89.5%. Moreover, the viability in test [12] was 95.8% (inactive); in test [13], 94.8% (inactive). Besides, in [2], the Her2 level is 102% (inactive). In addition, the differential viability (reversal) in test [6] (H69AR cells + 2 uM doxorubicin) is -2.11% (inactive). Also, the figures for the inhibition in test [7], in [8] and in test [14] were -4.67% (inactive), -4.33% (inactive) and 2.19% (inactive), respectively. For the same compound, the growth inhibition was -3.91% (inactive) in test [9] and -6.16% (inactive) in [10]. In addition, in test [11], the viability increase was -0.43% (inactive). Also, in test [15], the RAM network inhibition was 4.7% (inactive).
For the compound `COC(=O)C1=C(C)Nc2ncnn2C1c1ccc(C)o1` (stereo not given), the viability is 103% in test [1]; 103% (inactive) in test [3]; 94.5% (inactive) in test [4]; 91.7% (inactive) in test [5]; 84.2% in [6] (setting [16]); 91.7% in [6] (setting [17]). In addition, the viability in test [12] was 107% (inactive); in test [13], 101% (inactive). In addition, the Her2 level in test [2] is 119% (inactive). Besides, the differential viability (reversal) in test [6] (H69AR cells + 2 uM doxorubicin) was 7.49% (inactive). The results for the inhibition in [7], in test [8] and in test [14] were 0.27% (inactive), 4.67% (inactive) and 2.39% (inactive), respectively. The growth inhibition in test [9] is -16.6% (inactive); in test [10], -18.4% (inactive). Further, the viability increase in [11] is -1.12% (inactive). Also, the RAM network inhibition in test [15] is -1% (inactive).
On to `CSc1nc2ccccc2c(=O)n1N`, for which the viability is 109% in test [1]; 109% (inactive) in [3]; 93.9% (inactive) in test [4]; 97.5% (inactive) in test [5]; 93.1% in test [6] (setting [16]); 97.5% in [6] (setting [17]). The viability was 92.2% (inactive) in [12] and 103% (inactive) in [13]. The Her2 level in test [2] was 94.5% (inactive). In addition, the differential viability (reversal) in test [6] (H69AR cells + 2 uM doxorubicin) was 4.46% (inactive). For the same compound, the inhibition in test [7] was -3.78% (inactive); in [8], -1.48% (inactive); in [14], 1.75% (inactive). The growth inhibition in test [9] was -16.4% (inactive); in test [10], 6.12% (inactive). Moreover, in [11], the viability increase was -1.1% (inactive). Moreover, in [15], the RAM network inhibition is 4.29% (inactive).
With `CCc1nn(CC(=O)NCCCN2CCc3ccccc3C2)c(=O)c2cc3sccc3n12`, the viability in test [1] was 86%; in test [3], 86% (inactive); in test [4], 89.1% (inactive); in test [5], 77.5% (inactive); in test [6] (setting [16]), 80.8%; in [6] (setting [17]) it was 77.5%. The viability in test [12] is 78.9% (inactive); in [13], 79.9% (inactive). Further, in [2], the Her2 level is 86.5% (inactive). Further, in test [6] (H69AR cells + 2 uM doxorubicin), the differential viability (reversal) is -3.23% (inactive). Besides, the inhibition in [7] was -3.46% (inactive); in test [8] it was 1% (inactive); in test [14], 0.58% (inactive). Further, the growth inhibition is -2.08% (inactive) in test [9] and -10.3% (inactive) in [10]. Also, the viability increase in test [11] is -4.54% (inactive). Moreover, the RAM network inhibition in test [15] was 1.52% (inactive).
With `N#CCCN(Cc1cccnc1)C(=O)Nc1ccc(Cl)c(Cl)c1`, the viability in test [1] is 118%; in test [3], 118% (inactive); in [4], 94.6% (inactive); in [5] it was 91.2% (inactive); in test [6] (setting [16]), 81.4%; in test [6] (setting [17]), 91.2%. The viability in [12] is 95.3% (inactive); in test [13] it was 102% (inactive). In addition, the Her2 level in test [2] is 94% (inactive). Also, in [6] (H69AR cells + 2 uM doxorubicin), the differential viability (reversal) is 9.8% (inactive). Also, the inhibition in test [7] was 0.13% (inactive); in test [8] it was 3.28% (inactive); in [14] it was 0.065% (inactive). The growth inhibition in test [9] is -13.1% (inactive); in test [10], -14.9% (inactive). Further, the viability increase in [11] was 0.83% (inactive). The RAM network inhibition in test [15] was 4.53% (inactive).
Turning to `COc1ccc(-c2nnc(SCC(=O)NC(C)c3ccccc3)o2)cc1` (stereo not given), the viability was 94% in test [1]; 94% (inactive) in test [3]; 82% (inactive) in test [4]; 100% (inactive) in test [5]; 94.4% in test [6] (setting [16]); 100% in [6] (setting [17]). Moreover, the viability in test [12] was 90.8% (inactive); in test [13], 89.8% (inactive). In addition, the Her2 level in test [2] was 102% (inactive). In [6] (H69AR cells + 2 uM doxorubicin), the differential viability (reversal) is 5.95% (inactive). In addition, the results for the inhibition in test [7], in test [8] and in test [14] were 1.87% (inactive), 2.33% (inactive) and 1.37% (inactive), respectively. Also, the growth inhibition was -4.83% (inactive) in test [9] and -1.46% (inactive) in test [10]. In addition, in [11], the viability increase is -3.41% (inactive). For the same compound, the RAM network inhibition in test [15] is 6.94% (inactive).
On to `COc1cc2c(cc1OC)C(c1ccc(C)o1)CC(=O)N2` (stereo not given), for which the viability in [1] is 81.5%; in test [3] it was 81.5% (inactive); in test [4], 86.2% (inactive); in test [5] it was 89.4% (inactive); in test [6] (setting [16]), 80%; in [6] (setting [17]), 89.4%. Besides, the viability in [12] is 80% (inactive); in test [13] it was 78.2% (inactive). Moreover, in [2], the Her2 level was 87.5% (inactive). The differential viability (reversal) in [6] (H69AR cells + 2 uM doxorubicin) was 9.42% (inactive). Further, the inhibition is -0.13% (inactive) in test [7], 4.33% (inactive) in [8] and 1.21% (inactive) in [14]. Further, the growth inhibition was -3.98% (inactive) in test [9] and 1.56% (inactive) in [10]. Moreover, the viability increase in [11] was -4.72% (inactive). For the same compound, in test [15], the RAM network inhibition is 0.73% (inactive).
